Measured values published in PubChem BioAssay (NCATS).
Results filed as inconclusive are left out. Unless noted, the call rests on the fitted dose curve; in most records, active means well fitted curve in either direction with a large enough effect (not every such curve was filed as active); inconclusive means small, poorly fitted or top-dose-only effect, or another doubt; inactive means flat fitted curve, though single readings scatter.

What was measured:
[1] = AP1 Signaling Pathway (AID 357); conditions: ME-180 AP-1-bla reporter, EGF-induced, beta-lactamase ratio, 5 h; at 17.2 µM (top of the series) unless noted; further: on the % scale 0 is the no-effect control and ±100 the full control effect
Method in brief: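 ME-180 cells with beta-lactamase reporter under AP-1 response element, stimulated with EC50 EGF; compounds tested in titration series, 5 h at 37 °C. CCF4 substrate added 2.5 h at room temperature; 460/530 nm emission ratio gave %activity and AC50.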

[2] = NFAT Signaling Pathway (AID 444); conditions: Jurkat NFAT-bla M1, carbachol, beta-lactamase ratio, 5 h; at 17.2 µM (top of the series) unless noted;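 further: carbachol stimulus at about its EC50 of 1 µM final; on the % scale 0 is the no-effect control and ±100 the full control effect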
Method in brief: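 Jurkat cells carrying an NFAT-driven β-lactamase reporter and co-transfected muscarinic M1 receptor were treated with compound plus carbachol (1 uM final, an EC50 level) for 5 h at 37 °C. CCF4 loading followed for 1 h at RT; 460/530 nm ratio gave %activity.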

[3] = Stat Signaling Pathway (AID 446); conditions: ME-180 (cervical carcinoma) SIE beta-lactamase reporter, IL-6 stimulated, 5 h; at 17.2 µM (top of the series) unless noted;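 further: ME-180 cervical cancer cells given 40 pM IL-6 alongside compound; SIE-controlled beta-lactamase reporter measured as 460/530 nm FRET emission ratio; on the % scale 0 is the no-effect control and ±100 the full control effect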
Method in brief: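 Overnight-plated ME-180 cells bearing a STAT Inducible Element beta-lactamase reporter; 5 h co-exposure to compound and 40 pM IL-6; values normalized to 300 pM IL-6 and 125 nM JAK inhibitor controls.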

[4] = biological target: Glucocorticoid receptor (Homo sapiens) (UniProt P04150); assay: GR-GFP Redistribution (AID 450;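 active means compounds whose dose series gives a full or clear partial fitted curve of increased nuclear translocation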; further: potency means the concentration at half of the fitted maximal effect)
Sequence of Glucocorticoid receptor (Homo sapiens) (P04150 whole entry, looked up): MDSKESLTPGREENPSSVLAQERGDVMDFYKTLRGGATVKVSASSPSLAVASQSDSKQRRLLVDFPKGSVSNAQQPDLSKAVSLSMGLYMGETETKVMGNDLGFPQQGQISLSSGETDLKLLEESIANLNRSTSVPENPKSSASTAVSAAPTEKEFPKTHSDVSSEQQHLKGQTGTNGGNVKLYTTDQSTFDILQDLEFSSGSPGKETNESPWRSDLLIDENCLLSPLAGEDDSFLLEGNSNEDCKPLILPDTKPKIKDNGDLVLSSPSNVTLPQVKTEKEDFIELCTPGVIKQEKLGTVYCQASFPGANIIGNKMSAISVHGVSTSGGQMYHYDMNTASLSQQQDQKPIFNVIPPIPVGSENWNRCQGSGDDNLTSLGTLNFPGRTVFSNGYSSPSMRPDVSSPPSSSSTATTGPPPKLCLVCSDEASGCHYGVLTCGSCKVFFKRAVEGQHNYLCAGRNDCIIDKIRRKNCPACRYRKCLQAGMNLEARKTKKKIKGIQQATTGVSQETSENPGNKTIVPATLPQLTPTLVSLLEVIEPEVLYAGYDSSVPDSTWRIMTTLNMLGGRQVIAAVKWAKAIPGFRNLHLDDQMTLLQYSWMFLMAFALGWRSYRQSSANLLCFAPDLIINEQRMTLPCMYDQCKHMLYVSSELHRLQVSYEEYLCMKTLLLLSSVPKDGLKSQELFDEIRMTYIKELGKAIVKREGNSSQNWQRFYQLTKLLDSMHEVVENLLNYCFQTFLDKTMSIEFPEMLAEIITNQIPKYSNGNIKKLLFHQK

COc1ccc(-n2ncc3c(N4CCC(C(N)=O)CC4)ncnc32)cc1
inactive: activity change, negative = inhibition [1] -0.0678% | activity change, negative = inhibition [2] 6% | activity, negative = inhibition [3] -1.03% | Potency [4] > 20.6 µM

C=C(C)Cn1c(-c2ccc(OC)cc2)nc2ccccc21
inactive: activity change, negative = inhibition [1] -23.2% | activity change, negative = inhibition [2] 3.93% | activity, negative = inhibition [3] 5.37% | Potency [4] > 20.6 µM

COc1ccc(/C(O)=C2/C(=O)C(=O)N(Cc3ccco3)C2c2cccs2)cc1 (centres undefined)
inactive: activity change, negative = inhibition [1] 7% | activity change, negative = inhibition [2] -13.1% | activity, negative = inhibition [3] -19.8% | Potency [4] > 20.6 µM

C[n+]1cccc(CNC(=O)/C=N/O)c1
inactive: activity change, negative = inhibition [1] -0.78% | activity change, negative = inhibition [2] 2.4% | activity, negative = inhibition [3] 7.83% | Potency [4] > 20.6 µM

COc1cc(/C=N/n2c(C)nnc2C)cc(OC)c1OC
inactive: activity change, negative = inhibition [1] -12.3% | activity change, negative = inhibition [2] 10.5% | activity, negative = inhibition [3] -4.5% | Potency [4] > 20.6 µM

Clc1ccccc1-c1nn2c(-c3ccccn3)nnc2s1
inactive: activity change, negative = inhibition [1] -2.63% | activity change, negative = inhibition [2] -11.1% | activity, negative = inhibition [3] 12.8% | Potency [4] > 20.6 µM

CCC(=O)N[C@@H]1CC(C(C)(C)NC(=O)CC)CC=C1C (some centres undefined)
inactive: activity change, negative = inhibition [1] 8.41% | activity change, negative = inhibition [2] 6.85% | activity, negative = inhibition [3] 0.886% | Potency [4] > 20.6 µM

N#Cc1c(N)nc(SCC(=O)NCCc2ccccc2)c(C#N)c1-c1cccs1
inactive: activity change, negative = inhibition [1] 0.711% | activity change, negative = inhibition [2] 15.3% | activity, negative = inhibition [3] 5.35% | Potency [4] > 20.6 µM

COc1ccccc1C(CC(=O)Nc1nccs1)c1ccco1 (centres undefined)
inactive: activity change, negative = inhibition [1] -11.9% | activity change, negative = inhibition [2] -20.1% | activity, negative = inhibition [3] -11.3% | Potency [4] > 20.6 µM

CSc1nc(O)c(Cc2ccccc2)c(=O)[nH]1
inactive: activity change, negative = inhibition [1] -12.8% | activity change, negative = inhibition [2] 14.1% | activity, negative = inhibition [3] 0.301% | Potency [4] > 20.6 µM

CC(=O)c1cccc(N=C2NC(=O)C(CO)(CO)S2)c1
inactive: activity change, negative = inhibition [1] 3.54% | activity change, negative = inhibition [2] -3.93% | activity, negative = inhibition [3] 4.42% | Potency [4] > 20.6 µM

CN(C)/C=C1\N=C(c2cccs2)OC1=O
inactive: activity change, negative = inhibition [1] 4.03% | activity change, negative = inhibition [2] 6.03% | activity, negative = inhibition [3] 13.9% | Potency [4] > 20.6 µM

CCCCn1c2nc3ccccc3nc2c2c(=O)n(CC(C)C)cnc21
inactive: activity change, negative = inhibition [1] -1.88% | activity change, negative = inhibition [2] -20.4% | activity, negative = inhibition [3] -6.11% | Potency [4] > 20.6 µM

c1coc(-c2nnc3sc(C4CCCCC4)nn23)c1
inactive: activity change, negative = inhibition [1] -14.7% | activity change, negative = inhibition [2] -19.5% | activity, negative = inhibition [3] 6.55% | Potency [4] > 20.6 µM

COc1cc(C(=O)Nc2ccc(O)cc2C(=O)O)ccc1OC(C)=O
inactive: activity change, negative = inhibition [1] -6.46% | activity change, negative = inhibition [2] 22.4% | activity, negative = inhibition [3] 6.09% | Potency [4] > 20.6 µM

CCCCOc1ccc(C(=O)N2CCCC2C(=O)O)cc1 (centres undefined)
inactive: activity change, negative = inhibition [1] -0.0169% | activity change, negative = inhibition [2] -4.49% | activity, negative = inhibition [3] 9.6% | Potency [4] > 20.6 µM

Cc1ccc(OCC(=O)N(C)CCc2ccccn2)cc1
inactive: activity change, negative = inhibition [1] -3.13% | activity change, negative = inhibition [2] 5.19% | activity, negative = inhibition [3] 6.69% | Potency [4] > 20.6 µM

C=CCn1cnc2c(c1=O)c1nc3ccccc3nc1n2-c1ccc(C)cc1
inactive: activity change, negative = inhibition [1] -1.69% | activity change, negative = inhibition [2] -10.5% | activity, negative = inhibition [3] -8.6% | Potency [4] > 20.6 µM

COc1cc(C2C(C(=O)c3ccc(C)o3)=C(O)C(=O)N2c2cc(C)on2)cc(OC)c1OC (centres undefined)
inactive: activity change, negative = inhibition [1] 5.13% | activity change, negative = inhibition [2] -1.16% | activity, negative = inhibition [3] 2.07% | Potency [4] > 20.6 µM

Cc1nc(SCC(=O)Nc2ccc3c(c2)OCO3)c(C#N)c2c1CCCC2
inactive: activity change, negative = inhibition [1] -14.5% | activity change, negative = inhibition [2] -1.28% | activity, negative = inhibition [3] -15.4% | Potency [4] > 20.6 µM

Cc1c(Cl)c(C(F)(F)F)nn1CC(=O)N1CCSCC1
inactive: activity change, negative = inhibition [1] 9.46% | activity change, negative = inhibition [2] 0.195% | activity, negative = inhibition [3] 5.37% | Potency [4] > 20.6 µM

COC(=O)c1ccc(OC(=O)c2ccc(OC)c(OC)c2)c(OC)c1
inactive: activity change, negative = inhibition [1] -0.243% | activity change, negative = inhibition [2] -10.5% | activity, negative = inhibition [3] -2.16% | Potency [4] > 20.6 µM

O=C(NCc1ccco1)c1ccc(=O)oc1
inactive: activity change, negative = inhibition [1] 13.8% | activity change, negative = inhibition [2] 6.96% | activity, negative = inhibition [3] -6.97% | Potency [4] > 20.6 µM

CC(O)CNc1nc2c(c(=O)n(C)c(=O)n2C)n1Cc1cccc(C(F)(F)F)c1 (centres undefined)
inactive: activity change, negative = inhibition [1] -10.4% | activity change, negative = inhibition [2] 4.56% | activity, negative = inhibition [3] -0.279% | Potency [4] > 20.6 µM

O=C(CN1CCc2[nH]c3ccccc3c2C1)N1CCCCC1
inactive: activity change, negative = inhibition [1] -7.36% | activity change, negative = inhibition [2] -20.1% | activity, negative = inhibition [3] 4.96% | Potency [4] > 20.6 µM

O=c1c2c3c(sc2n2cnnc2n1C1CCCCC1)CCC3
inactive: activity change, negative = inhibition [1] -5.1% | activity change, negative = inhibition [2] -1.53% | activity, negative = inhibition [3] 22.2% | Potency [4] > 20.6 µM
